# Assay results published in the supplement of paper PMC10849652.
# The full data set covers some 7,900 targets. This sample favours those with a hit. About 0.6% of all pairs of compound and target were hits. A number with no mark means an inactive call.
# Experiments:
# Assay in all cases: log2 fold change, soluble protein after heating vs DMSO (PISA); higher = thermal stabilisation; K562 cells, 10 uM, 30 min; active = over 0.2 and 3.5 SD of the protein, either way, in both replicates (recomputed)
# [1] = compound: COC1=CC=C(C=C1)CN2C=CC3=C2C=C(C=C3)C(=O)NO
# Method in brief: (§1)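 Values are thermal stability changes relative to control samples and are taken from duplicates. They are stated as log2 fold changes. Before quantification by TMTpro 16plex LC-MS/MS with equalised channel sums, K562 cells at 2×10^6 cells/mL were treated with 10 μM compound for 30 min, heated in aliquots for 3 min across 48°C-58°C, pooled, extracted in PBS with 0.5% NP-40 at 4°C, and centrifuged at 21,000xg for 90 min to give the soluble supernatant.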
# filanesib = compound: CON(C)C(=O)N1N=C(c2cc(F)ccc2F)S[C@@]1(CCCN)c1ccccc1 [filanesib]
# Method in brief: as §1
# zotarolimus = compound: CO[C@H]1C[C@@H]2CC[C@@H](C)[C@@](O)(O2)C(=O)C(=O)N2CCCC[C@H]2C(=O)O[C@H]([C@H](C)C[C@@H]2CC[C@H](n3cnnn3)[C@H](OC)C2)CC(=O)[C@H](C)/C=C(\C)[C@@H](O)[C@@H](OC)C(=O)[C@H](C)C[C@H](C)/C=C/C=C/C=C/1C [zotarolimus]
# Method in brief: as §1
# idasanutlin = compound: COc1cc(C(=O)O)ccc1NC(=O)[C@@H]1N[C@@H](CC(C)(C)C)[C@](C#N)(c2ccc(Cl)cc2F)[C@H]1c1cccc(Cl)c1F [idasanutlin]
# Method in brief: as §1
# alisertib = compound: COc1cc(Nc2ncc3c(n2)-c2ccc(Cl)cc2C(c2c(F)cccc2OC)=NC3)ccc1C(=O)O [alisertib]
# Method in brief: as §1
# [2] = compound: COc1cc2nc(-c3cc(F)ccc3O)nc(N[C@@H]3CNC[C@H]3C(C)(C)O)c2cc1OC
# Method in brief: as §1
# gefitinib = compound: COc1cc2ncnc(Nc3ccc(F)c(Cl)c3)c2cc1OCCCN1CCOCC1 [gefitinib]
# Method in brief: as §1
# [3] = compound: COc1cccc2cc(-c3nc([C@H]4CC[C@H](C(=O)O)CC4)n4ncnc(N)c34)[nH]c12
# Method in brief: as §1
# lapatinib = compound: CS(=O)(=O)CCNCc1ccc(-c2ccc3ncnc(Nc4ccc(OCc5cccc(F)c5)c(Cl)c4)c3c2)o1 [lapatinib]
# Method in brief: as §1
# pictilisib = compound: CS(=O)(=O)N1CCN(Cc2cc3nc(-c4cccc5[nH]ncc45)nc(N4CCOCC4)c3s2)CC1 [pictilisib]
# Method in brief: as §1
# [4] = compound: CS(=O)(=O)c1ccc(-c2cnc(N)c(C(=O)Nc3ccccc3)n2)cc1
# Method in brief: as §1
# crizotinib = compound: C[C@@H](Oc1cc(-c2cnn(C3CCNCC3)c2)cnc1N)c1c(Cl)ccc(F)c1Cl [crizotinib]
# Method in brief: as §1
# [5] = compound: C[C@@H]1COCCN1C2=NC(=NC(=C2)C3(CC3)S(=O)(=O)C)C4=C5C=CNC5=CC=C4
# Method in brief: as §1
# [6] = compound: C[C@H](C1=CC=C(C=C1)C(=O)NC2=C3C=CNC3=NC=C2)N
# Method in brief: as §1
# duvelisib = compound: C[C@H](Nc1ncnc2nc[nH]c12)c1cc2cccc(Cl)c2c(=O)n1-c1ccccc1 [duvelisib]
# Method in brief: as §1
# gandotinib = compound: Cc1cc(Nc2cc(CN3CCOCC3)c3nc(C)c(Cc4ccc(Cl)cc4F)n3n2)n[nH]1 [gandotinib]
# Method in brief: as §1
# tozasertib = compound: Cc1cc(Nc2cc(N3CCN(C)CC3)nc(Sc3ccc(NC(=O)C4CC4)cc3)n2)n[nH]1 [tozasertib]
# Method in brief: as §1
# [7] = compound: Cc1cc(SCc2sc(-c3ccc(C(F)(F)F)cc3)nc2C)ccc1OCC(=O)O
# Method in brief: as §1
# doramapimod = compound: Cc1ccc(-n2nc(C(C)(C)C)cc2NC(=O)Nc2ccc(OCCN3CCOCC3)c3ccccc23)cc1 [doramapimod]
# Method in brief: as §1
# ispinesib = compound: Cc1ccc(C(=O)N(CCCN)[C@@H](c2nc3cc(Cl)ccc3c(=O)n2Cc2ccccc2)C(C)C)cc1 [ispinesib]
# Method in brief: as §1
# UniProt P63208, sequence (P63208 whole entry, looked up): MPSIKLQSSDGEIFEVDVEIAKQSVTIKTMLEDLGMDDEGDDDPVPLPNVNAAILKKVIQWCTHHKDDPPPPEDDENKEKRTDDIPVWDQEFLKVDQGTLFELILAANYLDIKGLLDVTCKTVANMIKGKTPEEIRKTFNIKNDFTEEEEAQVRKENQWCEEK
# UniProt Q5T8P6, sequence (Q5T8P6 whole entry, looked up): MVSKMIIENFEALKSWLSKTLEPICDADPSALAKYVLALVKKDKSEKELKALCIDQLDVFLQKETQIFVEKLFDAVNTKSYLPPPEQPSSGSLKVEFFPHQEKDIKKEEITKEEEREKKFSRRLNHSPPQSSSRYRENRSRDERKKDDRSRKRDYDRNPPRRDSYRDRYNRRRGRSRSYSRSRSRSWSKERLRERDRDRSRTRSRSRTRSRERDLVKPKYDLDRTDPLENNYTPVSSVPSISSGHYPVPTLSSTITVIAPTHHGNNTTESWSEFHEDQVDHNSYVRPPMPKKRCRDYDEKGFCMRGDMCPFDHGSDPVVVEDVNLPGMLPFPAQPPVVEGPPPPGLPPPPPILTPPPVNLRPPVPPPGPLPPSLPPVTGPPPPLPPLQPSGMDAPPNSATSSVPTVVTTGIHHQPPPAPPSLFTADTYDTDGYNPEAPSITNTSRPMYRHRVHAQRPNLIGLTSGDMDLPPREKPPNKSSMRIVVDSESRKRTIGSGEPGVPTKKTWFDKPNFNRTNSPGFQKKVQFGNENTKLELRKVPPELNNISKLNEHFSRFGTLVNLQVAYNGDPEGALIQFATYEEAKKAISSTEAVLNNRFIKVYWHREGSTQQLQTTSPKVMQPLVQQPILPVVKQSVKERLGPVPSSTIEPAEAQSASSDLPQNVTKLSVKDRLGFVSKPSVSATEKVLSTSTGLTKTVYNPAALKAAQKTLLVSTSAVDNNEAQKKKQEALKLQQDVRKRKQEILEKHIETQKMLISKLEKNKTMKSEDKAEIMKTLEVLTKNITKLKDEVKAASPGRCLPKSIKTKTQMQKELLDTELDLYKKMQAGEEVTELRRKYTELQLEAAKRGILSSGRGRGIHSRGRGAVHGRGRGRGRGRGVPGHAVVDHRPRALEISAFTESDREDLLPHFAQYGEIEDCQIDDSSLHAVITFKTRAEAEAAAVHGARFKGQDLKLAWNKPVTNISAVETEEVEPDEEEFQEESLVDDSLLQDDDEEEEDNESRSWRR
# UniProt Q92696, sequence (Q92696 whole entry, looked up): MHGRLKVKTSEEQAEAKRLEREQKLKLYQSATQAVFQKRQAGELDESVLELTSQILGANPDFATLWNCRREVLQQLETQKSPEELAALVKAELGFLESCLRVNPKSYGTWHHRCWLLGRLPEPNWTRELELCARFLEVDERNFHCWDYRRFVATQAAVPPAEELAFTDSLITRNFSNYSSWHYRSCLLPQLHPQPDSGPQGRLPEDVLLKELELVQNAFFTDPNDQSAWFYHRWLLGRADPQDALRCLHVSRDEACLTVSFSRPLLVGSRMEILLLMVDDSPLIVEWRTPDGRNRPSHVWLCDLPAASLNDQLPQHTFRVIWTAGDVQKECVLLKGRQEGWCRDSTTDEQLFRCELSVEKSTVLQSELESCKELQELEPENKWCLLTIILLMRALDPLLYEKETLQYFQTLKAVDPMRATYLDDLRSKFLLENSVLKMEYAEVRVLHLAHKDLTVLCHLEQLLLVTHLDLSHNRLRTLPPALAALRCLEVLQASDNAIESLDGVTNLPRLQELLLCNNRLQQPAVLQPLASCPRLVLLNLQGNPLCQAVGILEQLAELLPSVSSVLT
# UniProt O00767, sequence (O00767 whole entry, looked up): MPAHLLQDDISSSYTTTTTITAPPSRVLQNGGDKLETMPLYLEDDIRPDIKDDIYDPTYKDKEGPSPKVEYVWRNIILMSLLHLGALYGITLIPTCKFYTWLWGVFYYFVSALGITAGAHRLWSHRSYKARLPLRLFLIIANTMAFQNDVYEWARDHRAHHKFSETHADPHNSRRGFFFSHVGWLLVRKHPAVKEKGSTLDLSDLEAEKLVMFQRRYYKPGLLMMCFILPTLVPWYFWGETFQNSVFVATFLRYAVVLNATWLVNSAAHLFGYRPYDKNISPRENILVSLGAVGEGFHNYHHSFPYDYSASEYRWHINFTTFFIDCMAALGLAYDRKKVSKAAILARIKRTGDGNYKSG
# UniProt Q96EE3, sequence (Q96EE3 whole entry, looked up): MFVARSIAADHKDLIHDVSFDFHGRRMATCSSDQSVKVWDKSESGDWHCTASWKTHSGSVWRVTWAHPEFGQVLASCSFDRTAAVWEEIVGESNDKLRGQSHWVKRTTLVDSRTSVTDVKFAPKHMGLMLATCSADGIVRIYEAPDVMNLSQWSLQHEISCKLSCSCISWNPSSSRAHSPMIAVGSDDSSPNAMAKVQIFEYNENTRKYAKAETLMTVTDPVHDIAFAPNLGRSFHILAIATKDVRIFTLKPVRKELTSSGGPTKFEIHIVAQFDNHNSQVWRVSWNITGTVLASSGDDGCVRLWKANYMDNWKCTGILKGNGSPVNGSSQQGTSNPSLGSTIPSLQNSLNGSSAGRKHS
# UniProt Q8NEM2, sequence (Q8NEM2 whole entry, looked up): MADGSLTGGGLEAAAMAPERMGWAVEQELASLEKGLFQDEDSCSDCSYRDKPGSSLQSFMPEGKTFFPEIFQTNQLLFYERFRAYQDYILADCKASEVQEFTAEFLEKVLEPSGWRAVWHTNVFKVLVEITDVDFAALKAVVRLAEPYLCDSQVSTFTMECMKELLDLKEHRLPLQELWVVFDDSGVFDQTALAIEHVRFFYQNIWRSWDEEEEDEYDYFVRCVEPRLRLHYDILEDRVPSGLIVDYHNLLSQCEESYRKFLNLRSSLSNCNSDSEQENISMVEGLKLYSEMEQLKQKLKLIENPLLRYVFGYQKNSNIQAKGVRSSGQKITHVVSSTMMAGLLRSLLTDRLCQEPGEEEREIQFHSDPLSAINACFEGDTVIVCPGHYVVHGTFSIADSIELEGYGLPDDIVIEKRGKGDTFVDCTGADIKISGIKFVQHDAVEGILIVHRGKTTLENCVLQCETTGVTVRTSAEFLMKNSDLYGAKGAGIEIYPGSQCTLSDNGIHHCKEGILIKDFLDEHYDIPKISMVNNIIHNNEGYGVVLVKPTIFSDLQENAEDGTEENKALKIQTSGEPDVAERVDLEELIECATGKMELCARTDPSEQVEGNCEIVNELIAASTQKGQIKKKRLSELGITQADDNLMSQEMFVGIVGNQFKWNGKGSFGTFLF
# UniProt O95059, sequence (O95059 whole entry, looked up): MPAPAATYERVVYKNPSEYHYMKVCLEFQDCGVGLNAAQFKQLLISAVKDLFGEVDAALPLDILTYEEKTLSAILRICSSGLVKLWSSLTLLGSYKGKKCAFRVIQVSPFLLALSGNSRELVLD
# UniProt Q7L4I2, sequence (Q7L4I2 whole entry, looked up): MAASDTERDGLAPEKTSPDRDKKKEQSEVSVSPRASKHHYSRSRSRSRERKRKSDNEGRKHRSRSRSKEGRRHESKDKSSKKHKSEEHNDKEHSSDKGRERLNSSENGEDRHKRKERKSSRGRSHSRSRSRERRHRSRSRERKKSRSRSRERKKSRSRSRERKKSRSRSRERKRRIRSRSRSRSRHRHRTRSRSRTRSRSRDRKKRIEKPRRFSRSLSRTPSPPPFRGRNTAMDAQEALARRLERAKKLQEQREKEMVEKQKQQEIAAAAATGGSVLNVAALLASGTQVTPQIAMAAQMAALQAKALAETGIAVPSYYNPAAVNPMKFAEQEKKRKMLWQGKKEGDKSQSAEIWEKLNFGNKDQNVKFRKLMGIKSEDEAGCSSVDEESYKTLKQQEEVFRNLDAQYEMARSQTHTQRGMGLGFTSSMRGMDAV
# UniProt P06400, sequence (P06400 whole entry, looked up): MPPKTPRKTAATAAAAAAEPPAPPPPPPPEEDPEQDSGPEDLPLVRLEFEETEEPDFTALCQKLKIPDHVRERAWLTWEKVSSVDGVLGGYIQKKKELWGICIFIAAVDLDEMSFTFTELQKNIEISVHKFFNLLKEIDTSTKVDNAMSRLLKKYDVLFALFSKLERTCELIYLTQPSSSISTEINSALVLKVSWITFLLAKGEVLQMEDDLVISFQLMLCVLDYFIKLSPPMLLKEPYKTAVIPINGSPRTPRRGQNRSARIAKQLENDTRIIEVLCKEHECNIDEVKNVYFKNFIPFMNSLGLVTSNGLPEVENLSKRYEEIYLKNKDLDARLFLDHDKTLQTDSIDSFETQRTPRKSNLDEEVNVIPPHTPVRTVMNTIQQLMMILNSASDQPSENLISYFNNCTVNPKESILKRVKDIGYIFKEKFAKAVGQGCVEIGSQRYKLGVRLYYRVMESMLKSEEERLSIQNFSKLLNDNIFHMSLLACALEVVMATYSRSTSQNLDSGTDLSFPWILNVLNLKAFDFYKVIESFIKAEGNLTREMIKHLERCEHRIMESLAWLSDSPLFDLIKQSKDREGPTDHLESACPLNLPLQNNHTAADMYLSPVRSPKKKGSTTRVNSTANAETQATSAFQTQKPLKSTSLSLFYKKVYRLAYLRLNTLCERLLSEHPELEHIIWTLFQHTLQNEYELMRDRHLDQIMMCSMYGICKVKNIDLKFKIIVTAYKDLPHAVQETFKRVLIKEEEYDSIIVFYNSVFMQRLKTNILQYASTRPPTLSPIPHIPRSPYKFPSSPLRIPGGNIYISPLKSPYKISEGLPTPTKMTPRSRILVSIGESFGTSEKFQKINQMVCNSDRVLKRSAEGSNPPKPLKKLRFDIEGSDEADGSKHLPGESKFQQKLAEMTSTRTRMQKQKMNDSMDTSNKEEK
Target,log2 fold change [1],log2 fold change (filanesib),log2 fold change (zotarolimus),log2 fold change (idasanutlin),log2 fold change (alisertib),log2 fold change [2],log2 fold change (gefitinib),log2 fold change [3],log2 fold change (lapatinib),log2 fold change (pictilisib),log2 fold change [4],log2 fold change (crizotinib),log2 fold change [5],log2 fold change [6],log2 fold change (duvelisib),log2 fold change (gandotinib),log2 fold change (tozasertib),log2 fold change [7],log2 fold change (doramapimod),log2 fold change (ispinesib)
SKP1 (UniProt P63208),0.209,-0.095,0.09,0.027,-0.005,-0.099,0.001,-0.008,0.01,-0.121,-0.052,0.027,-0.039,-0.19,-0.054,-0.035,0.001,0.038,-0.096,0.089
SEH1L isoform 1 (UniProt Q96EE3),-0.004,0.012,-0.03,-0.014,-0.024,0.025,0.015,0.038,-0.045,0.017,-0.03,0.04,-0.008,-0.028,0.016,-0.069,0.011,0.01,0.011,0.054
RABGGTA (UniProt Q92696),0.019,-0.013,0.022,-0.019,0.016,-0.007,0.041,0.017,0.002,0.067,-0.035,-0.076,0.046,-0.058,0.045,-0.004,-0.036,-0.008,0.017,0.026
RUFY1 (UniProt Q96T51),-0.015,0.005,0.056,-0.049,0.047,0.02,-0.004,-0.053,-0.035,-0.009,-0.04,-0.003,-0.034,0.075,-0.005,-0.029,0.166,0.118,0.032,-0.065
RBM26 isoform 2 (UniProt Q5T8P6),0.086,-0.071,0.03,-0.025,0.093,-0.045,0.064,0.009,0.034,0.059,-0.012,0.03,0.374,-0.154,0.022,-0.056,0.036,0.136,-0.036,-0.089
RSL1D1 (UniProt O76021),-0.094,0.543,0.055,0.363,-0.202,0.181,-0.031,-0.065,0.181,-0.013,-0.146,0.037,-0.33,0.456,-0.169,0.146,0.066,-0.037,0.312,0.251
SHCBP1 (UniProt Q8NEM2),-0.014,0.059,0.103,-0.023,0.134,0.102,0,-0.056,-0.13,-0.057,0.092,-0.077,0.043,0.119,-0.021,-0.124,0.098,0.169,0.02,-0.096
SLC18B1 (UniProt Q6NT16),0.072,-0.094,-0.068,0.083,0.022,0.058,0.01,0.087,-0.061,0.067,0.027,-0.404 (active),0.06,-0.034,0.047,0.092,-0.097,-0.07,-0.002,-0.193
RSRC2 (UniProt Q7L4I2),0.033,0.066,-0.002,0.048,-0.102,0.034,0.005,0.022,-0.021,0.011,0.02,0.022,-0.018,-0.095,0.002,0.052,-0.058,-0.039,-0.022,0.087
RPP14 (UniProt O95059),-0.006,0.046,0.004,-0.038,-0.051,-0.053,-0.022,0.047,0.042,-0.19,-0.048,-0.046,0.019,-0.076,-0.019,-0.119,0.052,-0.054,0.06,0.03
SCD (UniProt O00767),-0.458 (active),-0.074,-0.024,-0.001,0.014,-0.054,0.019,0.048,-0.017,-0.053,0.024,-0.2,-0.06,-0.068,0.007,-0.061,-0.07,-0.119,-0.028,-0.319
RB1 (UniProt P06400),-0.028,-0.08,0.011,0,-0.016,-0.325 (active),0.006,0.052,0.025,0.033,0.041,-0.112,0.117,-0.07,0.033,-0.168,-0.001,-0.024,0.022,-0.002
